Experimental findings from PubChem BioAssay (Tox21) are described below.

Several values for one entry are separate records, joined by “and”; a condition that tells them apart may be missing. Identical values can stand only once. Records with an inconclusive call do not appear. Some compounds were tested as several samples or in several runs, with calls that do not always agree. Activity calls are given as the source filed them. Unless noted, calls follow the shape of the dose curve; as a rule, active = well fitted curve in the direction sought with a large enough effect in the repeat runs; inconclusive = weak or mixed curves; inactive = no such curve, though single readings can be large; an effect the other way counts as inactive or inconclusive.

A short description of experiment [1]: qHTS assay to identify small molecule agonists of the vitamin D receptor (VDR) signaling pathway - cell viability counter screen (AID 743224). Also: series mostly up to about 63 µM; nearly all actives have a fitted effect of over 50% in size. The gist of the method: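 Here cell health was gauged by luminescent ATP detection (CellTiter-Glo, 30 min RT) in VDR-bla cells that had been incubated with test compounds for 16 h at 37C and 5% CO2.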
A short description of experiment [2]: qHTS assay to identify small molecule antagonists of the vitamin D receptor (VDR) signaling pathway - cell viability counter screen (AID 743225). Also: nearly all actives have a fitted effect of over 50% in size. The gist of the method: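 Compounds were pinned onto VDR-bla HEK 293T cells together with 1-alpha,25-dihydroxyvitamin D3 at 3 nM final. After 16 h at 37C and 5% CO2 plus the reporter readout, cell viability was measured by CellTiter-Glo luminescence (30 min, room temperature).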

Experiment [3] is described as follows: qHTS assay to identify small molecule agonists of the NFkB signaling pathway (AID 1159509; active = well fitted curve in the direction sought with a large enough effect in the signal ratio in the repeat runs, not every such curve was filed as active; the % refers to the signal ratio; also: series mostly up to about 61 µM). The gist of the method: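 ME-180 NFkB-bla, 2,000 cells/well, overnight plating; cpd pinned in DMSO, 5 h 37 C; B/G FRET substrate 1.5 h RT; ex 405, em 460/530 nm.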
A general note: qHTS replaces the single test concentration by a dilution series.

Experiment [4] is described as follows: qHTS assay to identify small molecule agonists of the NFkB signaling pathway - cell viability counter screen (AID 1159515; calls by dose curve; also: series mostly up to about 61 µM; nearly all actives have a fitted effect of over 55% in size). The gist of the method: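 5 hr compound treatment of NFkB-bla ME-180 cells (2,000/well, seeded overnight beforehand), followed by reporter substrate for 1.5 hr. CellTiter-Glo added afterward; luminescence after 30 min RT.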
Experiment [5] can be described thus: qHTS assay to identify small molecule agonists of the endoplasmic reticulum stress response signaling pathway (AID 1159516; active = well fitted activation curve with a large enough effect in the signal ratio in the repeat runs, not every such curve was filed as active; the % refers to the signal ratio). The gist of the method: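 Reporter HeLa cells (ESRE-beta-lactamase) underwent 5 hr compound incubation at 37 C and 5% CO2 in quantitative HTS format. Detection followed 2 hr of FRET substrate loading at room temperature.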
Experiment [6] is described as follows: qHTS assay to identify small molecule agonists of the endoplasmic reticulum stress response signaling pathway - cell viability counter screen (AID 1159517; calls by dose curve;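 also: HeLa cells carrying an ER stress response element beta-lactamase reporter; series mostly up to about 61 µM; nearly all actives have a fitted effect of over 50% in size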). The gist of the method:
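ESRE-bla HeLa cells, 1,500 per well, seeded overnight then treated with compounds for 5 hr at 37 C. After the beta-lactamase read, viability in the same wells is measured by CellTiter-Glo luminescence after 30 min at room temperature.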

In experiment [7] the target is Nuclear receptor ROR-gamma (Homo sapiens) (UniProt P51449). As to the kind of experiment: qHTS assay to identify small molecule antagonists of the retinoid-related orphan receptor gamma (ROR-gamma) signaling pathway (AID 1159521; also: nearly all actives have a fitted effect of over 50% in size; also: potency is read from the fitted curve at half-maximal effect). The gist of the method:
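Test compounds were applied to Tet-on RORγ CHO cells 2 h ahead of doxycycline hyclate (1 uM final). Luciferase reporter activity was quantified by luminescence after 16 h at 37 C and 5% CO2.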

Experiment [8] in a line: qHTS assay to identify small molecule agonists of the AP-1 signaling pathway - cell viability counter screen (AID 1159525; calls by dose curve; also: nearly all actives have a fitted effect of over 55% in size). The gist of the method: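 AP-1-bla ME-180 cells in Opti-MEM with 0.5% dialyzed FBS, compound exposure 5 h at 37 C in 15-point titration. Viability read in the same wells as ATP content by CellTiter-Glo luminescence, normalised to tetra-n-octylammonium bromide and DMSO controls.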

Experiment [9] is described as follows: qHTS assay to identify small molecule agonists of the AP-1 signaling pathway (AID 1159526; calls by dose curve).
For experiment [10], the target named is Retinoic acid receptor RXR-alpha (Homo sapiens) (UniProt P19793). As to the kind of experiment: qHTS assay to identify small molecule agonists of the RXR signaling pathway (AID 1159527; calls by dose curve; also: nearly all actives have a fitted effect of over 35% in size; also: potency is read from the fitted curve at half-maximal effect). The gist of the method:
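Using 9-cis retinoic acid as the reference agonist, chemicals were tested in HEK 293T cells […] for 16 hr; substrate loading lasted 2 hr at room temperature.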

Experiment [11] can be described thus: qHTS assay to identify small molecule agonists of the RXR signaling pathway - cell viability counter screen (AID 1159529). The gist of the method: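 Compounds dissolved in DMSO were pinned onto HEK 293T cells carrying a beta-lactamase reporter under RXR-alpha control and incubated 16 hr. Cytotoxicity was then quantified by CellTiter-Glo luminescence.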
Experiment [12] can be described thus: qHTS assay to identify small molecule antagonists of the retinoid acid receptor (RAR) signaling pathway - cell viability counter screen (AID 1159551). Also: nearly all actives have a fitted effect of over 35% in size. The gist of the method:
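Seed C3RL4 cells; next day add compound, then retinol to 1 uM final; incubate 6 h at 37 C; add CellTiter-Glo; read luminescence after 30 min at RT.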

A short description of experiment [13]: qHTS assay to identify small molecule antagonists of the retinoic acid receptor (RAR) signaling pathway (AID 1159552; also: nearly all actives have a fitted effect of over 50% in size). The gist of the method: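 Test chemicals and DMSO controls were pin-transferred onto C3RL4 cells a day after seeding; retinol (1 uM final) followed at once. Luminescent reporter output was quantified after 6 hr of co-incubation and 30 min with detection reagent.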

Experiment [14] in a line: qHTS assay to identify small molecule agonists of the retinoic acid receptor (RAR) signaling pathway (AID 1159553). Also: potency is read from the fitted curve at half-maximal effect. The gist of the method:
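Activation of retinol signaling was monitored via a RARE luciferase reporter in C3RL4 cells. After 6 hr compound treatment at 37 C, detection reagent was added for 30 min at room temperature before luminescence reading.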

Experiment [15] is described as follows: qHTS assay to identify small molecule antagonists of the estrogen related receptor (ERR) signaling pathway - cell viability counter screen (AID 1224818).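 Also: series mostly up to about 46 µM; viability measured after 17.5 h of compound exposure.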 The gist of the method: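 In the same ERR cell assay, compound-treated wells (17.5 h, 37 C) were multiplexed with a fluorogenic viability reagent, CellTiter-Fluor, read after 30 min to flag cytotoxic substances.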

Experiment [16] can be described thus: qHTS assay to identify small molecule antagonists of the estrogen related receptor signaling pathway with the pleiotropic PPARgamma coactivator (PGC) cell viability counter screen (AID 1224822; also: series mostly up to about 46 µM). The gist of the method:
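Compounds in DMSO, with positive and negative controls, were applied to PGC/ERR cells (2,000/well) and left 17.5 h at 37 C before CellTiter-Fluor detection.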

Experiment [17] can be described thus: qHTS assay to identify small molecule antagonists of the retinoid-related orphan receptor gamma (ROR-gamma) signaling pathway - cell viability counter screen (AID 1159520). Also: nearly all actives have a fitted effect of over 50% in size. The gist of the method:
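Tet-on ROR gamma CHO cells were given compounds for 2 hr, then doxycycline hyclate at 1 uM final, and incubated 16 hr at 37 C. Viability was measured as ATP content by CellTiter-Glo luminescence.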

Sequence of Retinoic acid receptor RXR-alpha (Homo sapiens) (P19793 whole entry, looked up): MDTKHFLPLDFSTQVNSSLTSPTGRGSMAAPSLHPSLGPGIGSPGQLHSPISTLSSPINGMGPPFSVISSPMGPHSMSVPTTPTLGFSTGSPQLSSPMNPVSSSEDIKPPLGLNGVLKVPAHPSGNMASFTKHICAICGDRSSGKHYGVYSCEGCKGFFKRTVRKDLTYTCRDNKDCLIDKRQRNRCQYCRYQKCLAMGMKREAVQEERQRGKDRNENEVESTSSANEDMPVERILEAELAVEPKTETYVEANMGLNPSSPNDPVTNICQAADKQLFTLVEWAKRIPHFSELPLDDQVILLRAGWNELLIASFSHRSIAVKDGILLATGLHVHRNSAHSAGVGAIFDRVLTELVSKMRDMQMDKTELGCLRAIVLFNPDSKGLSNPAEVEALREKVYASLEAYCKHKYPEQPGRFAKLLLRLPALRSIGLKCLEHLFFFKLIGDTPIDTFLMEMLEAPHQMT

For `NS(=O)(=O)c1cc2c(cc1Cl)NC=NS2(=O)=O`, the Potency entry in experiment [1], in experiment [2], in experiment [6], in [7], in experiment [8] and in experiment [9] was “inactive” throughout. Besides, the Potency result in [10], in experiment [11], in experiment [12], in experiment [13] and in experiment [14] was “inactive” in each case. The outcome in experiment [3], in experiment [4], in [5], in experiment [15] and in experiment [16] was inactive.

For the compound `CCCCCCOC(C)=O`, the Potency result in [1], in experiment [2], in [6], in experiment [17], in [8] and in [9] was “inactive” each time. Moreover, the Potency result in experiment [10], in experiment [11] and in [12] was “inactive” in each case. Moreover, the result in [3], in experiment [4] and in [5] was inactive.

Consider `CCc1ccccc1O`, for which the Potency entry in experiment [1], in experiment [2], in [6], in experiment [8], in experiment [9] and in experiment [11] was “inactive” in each case. Besides, the Potency result in experiment [12], in [13] and in experiment [14] was “inactive” each time. Besides, the result in experiment [3], in experiment [4] and in [5] was inactive. Also, the Potency in experiment [7] is 30.5 µM (active) and inactive; in [10], 5.47 µM (active) and inactive.

Turning to `CC(C)(N=C=O)c1cccc(C(C)(C)N=C=O)c1`, the Potency entry in [1], in experiment [2], in [6], in experiment [17], in experiment [8] and in experiment [9] was “inactive” each time. The Potency result in experiment [10], in experiment [11], in [12], in experiment [13] and in experiment [14] was “inactive” in each case. Moreover, the outcome in experiment [3], in experiment [4] and in experiment [5] was inactive.

Turning to `CCOC(=O)/C=C\C(=O)OCC`, the Potency entry in experiment [1], in experiment [2], in experiment [6], in [7], in experiment [8] and in [9] was “inactive” each time. Further, the Potency result in experiment [10], in [11], in experiment [12], in experiment [13] and in experiment [14] was “inactive” throughout. Besides, the compound was classed as inactive in experiment [3], in experiment [4] and in experiment [5].

As to `COCC(=O)O`, the Potency result in [1], in experiment [2], in experiment [6], in experiment [7], in experiment [8] and in experiment [9] was “inactive” throughout. The Potency result in [10], in experiment [11], in [12], in experiment [13] and in experiment [14] was “inactive” in each case. In addition, the outcome in experiment [3], in experiment [4] and in experiment [5] was inactive.

For the compound `NC(=O)/N=N/C(N)=O`, the Potency entry in [1], in experiment [2], in [6], in [17], in [8] and in [9] was “inactive” in each case. In addition, the Potency result in [10], in experiment [11], in experiment [12], in experiment [13] and in experiment [14] was “inactive” each time. For the same compound, the result in experiment [3], in [4] and in experiment [5] was inactive.

Consider `CN(C)c1cccc(O)c1`, for which the Potency entry in experiment [1], in experiment [2], in experiment [6], in experiment [17], in experiment [8] and in experiment [9] was “inactive” throughout. The Potency result in experiment [10], in experiment [11], in experiment [12] and in experiment [13] was “inactive” throughout. The result in [3], in experiment [4] and in experiment [5] was inactive. The Potency entry in experiment [14] is “inactive and 34.4 µM (active)”.

In the case of `CC1=C(/C=C/C(C)=C/C=C/C(C)=C/CO)C(C)(C)CCC1`, the Potency result in experiment [1], in experiment [2], in experiment [6], in [17], in experiment [8] and in experiment [9] was “inactive” in each case. Further, the Potency result in experiment [11], in experiment [12] and in experiment [13] was “inactive” in each case. Moreover, the outcome in [3], in experiment [4] and in experiment [5] was inactive. For the same compound, the Potency in [14] is 13.9 µM (active) and 32.3 µM (active).
